Source: PubChem
PPC-1+TRAIL kill: kills PPC-1 cancer cells in the presence of TRAIL. PPC-1 cells + TRAIL, ATPLite viability luminescence. cell killing (% activity), % at 4 µM or 5 µM. 220,000 tested, 0.41% active. AID 1443;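 active = cell killing above 50% in the first pass at 4 µM, then a duplicate retest at 5 µM averaging 50% or more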
SENP8 block-1: inhibitors of human SENP8 protease; Q96LD8; recombinant SENP8, Nedd8 substrate fluorescence; inhibition, % at 20 µM; 360,000 tested, 0.64% active; AID 602440; in the data active = inhibition mostly above about 40%, no sharp cut-off; inactive = mostly below about 27%
Target sequence (Q96LD8 whole entry, looked up): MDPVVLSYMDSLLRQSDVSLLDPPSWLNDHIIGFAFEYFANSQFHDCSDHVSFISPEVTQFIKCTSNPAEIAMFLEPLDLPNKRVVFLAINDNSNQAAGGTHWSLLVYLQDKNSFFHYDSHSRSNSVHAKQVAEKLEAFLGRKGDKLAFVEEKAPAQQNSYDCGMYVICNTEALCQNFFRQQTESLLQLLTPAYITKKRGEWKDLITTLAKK
SENP8 block-2: blocks the human protease SENP8; inhibition, % at 10 µM; Q96LD8; purified SENP8, Z-RLRGG-aminoluciferin cleavage, luminescence; 330,000 tested, 1.2% active; AID 2540; in the data active = inhibition above about 50%
SENP7 block: blocks the human protease SENP7. Q9BQF6. inhibition, % at 5 µM. 330,000 tested, 1.5% active. recombinant SENP7, Z-RLRGG-aminoluciferin luminescence, 40 min;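 active = inhibition above about 50% at the single test dose, limit read from the data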
Target sequence (Q9BQF6 706-1050 limits assumed): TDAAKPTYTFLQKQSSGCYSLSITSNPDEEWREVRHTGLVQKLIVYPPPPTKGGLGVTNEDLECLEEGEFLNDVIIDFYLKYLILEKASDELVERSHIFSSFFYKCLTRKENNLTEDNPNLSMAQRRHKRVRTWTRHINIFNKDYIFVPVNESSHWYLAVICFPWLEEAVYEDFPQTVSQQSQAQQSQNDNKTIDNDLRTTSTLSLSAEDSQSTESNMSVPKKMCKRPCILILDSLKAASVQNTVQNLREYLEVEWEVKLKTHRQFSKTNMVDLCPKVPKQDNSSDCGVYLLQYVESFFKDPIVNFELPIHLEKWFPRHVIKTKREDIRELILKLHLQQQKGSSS
TRAIL sens C8: caspase-8 TRAIL sensitization. 360,000 tested, 1% active. NB7+C8 cells + TRAIL, ATPlite viability luminescence. AID 624354. inhibition (viability loss, TRAIL sensitization), % at 10 µM;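 active = compounds causing at least 50% loss of cell viability in the single-dose screen, relative to plate controls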
SENP6 inh: inhibitors of human SENP6 protease | Recombinant SENP6 catalytic domain, aminoluciferin luminescence | 330,000 tested, 1.8% active | inhibition, % at 10 µM | AID 2599 | Q9GZR1;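 active = inhibition above about 50% at the single tested dose, limit read from the data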
Large screens that a line does not name were inactive. In the library only some 3% were active in any assay of this set; here they are far more common.

COC(=O)[C@@H]1C[C@@]2(O)[C@@H](O)[C@@H](O)[C@@H](O)C[C@H]2N1Cc1cc(OC)cc(OC)c1	none
CCN1CCN(CCCNC(=O)c2ccc(/C=C3/Oc4ccccc4N(Cc4cccc(C)c4)C3=O)cc2)CC1	TRAIL sens C8 55 (no result: PPC-1+TRAIL kill)
Cc1ccccc1C(=O)Nc1nnc(SCC(=O)NC2CC2)s1	TRAIL sens C8 53 (no result: PPC-1+TRAIL kill)
COc1cc(/C=N/N=C/c2c[nH]c(=O)c(C#N)c2Nc2ccccc2)ccc1O	none (no result: SENP8 block-1, TRAIL sens C8)
CCN1CCC(O)(/C=C/c2ccc(C(C)C)cc2)C(C(=O)/C=C/c2ccc(C(C)C)cc2)C1 (configuration not stated)	TRAIL sens C8 87 (no result: PPC-1+TRAIL kill, SENP8 block-2, SENP7 block, SENP6 inh)
Cc1nc(-c2cccc(NC(=O)c3ccc(-n4nccc4C)cc3)c2)cs1	TRAIL sens C8 60 (no result: PPC-1+TRAIL kill)
O=C(Nc1cnc2ccccc2c1)c1ccco1	SENP7 block 70, SENP6 inh 70
COCCn1nnnc1C(c1ccc(OC)c(OC)c1)N1CCN(c2nc3ccccc3s2)CC1 (configuration not stated)	PPC-1+TRAIL kill 71.4
O=C(Nc1ccc(NC(=O)C2CC2)nc1)c1cccs1	none
COc1cccc(C2C(=O)c3ccccc3C2=O)c1	none
C[n+]1ccc2[nH]c3ccccc3c2c1	none (no result: PPC-1+TRAIL kill, SENP8 block-2, SENP7 block, SENP6 inh)
Cc1ccc(S(=O)(=O)N2CCCCC2)cc1NC(=O)c1ccc(=O)[nH]c1	none (no result: PPC-1+TRAIL kill, SENP8 block-2, SENP7 block, SENP6 inh)
Clc1ccc(/C=N/Nc2nnc(-c3ncc[nH]3)c3ccccc23)cc1	TRAIL sens C8 54
Cc1ccc(-n2c(C3CC3c3ccc(Cl)cc3)n[nH]c2=S)cc1 (configuration not stated)	TRAIL sens C8 58.7
O=C(O)CCC(=O)/C=C/c1ccccc1	none
Cn1cnc([N+](=O)[O-])c1Sc1ncnc2nc[nH]c12	TRAIL sens C8 67.5
COc1ccc(-c2nn(-c3ccccc3)cc2/C=N/N2C(=O)CSC2=S)cc1	TRAIL sens C8 69
COc1ccc(Cn2c(O)c(C=Nc3ccccc3C(=O)O)c3ccccc3c2=O)cc1	none
Cc1nc2ccc(NC(=O)Cc3cccc(F)c3)cc2s1	none
O=C(Nc1ncn[nH]1)c1cccc(S(=O)(=O)N2CCOCC2)c1	none
Cc1cc(NCCCN2CCOCC2)n2ncc(-c3ccc(Cl)cc3)c2n1	none
Cn1c(=N)n(CC(=O)O)c2ccccc21	none
Cc1sc(NC(=O)c2cccc(N3C(=O)CCC3=O)c2)nc1-c1ccccc1	TRAIL sens C8 50 (no result: PPC-1+TRAIL kill)
O=[N+]([O-])c1ccc(O)c(/C=N/n2cnc3ccccc32)c1	SENP8 block-2 56.0, SENP6 inh 75.9
CCC(NC(=S)NC1CCCCC1)c1ccc(C)cc1 (configuration not stated)	none (no result: PPC-1+TRAIL kill)
O=C1NC[C@H](CCCCN2CCN(CCc3ccc(O)cc3)C(=O)C2=O)N(CCc2ccc(O)cc2)C1=O	none (no result: PPC-1+TRAIL kill, SENP8 block-2, SENP7 block, SENP6 inh)
Cc1cc(-c2nc3cc(F)ccc3s2)ccc1N	TRAIL sens C8 73.4 (no result: PPC-1+TRAIL kill, SENP8 block-2, SENP7 block, SENP6 inh)
COc1cc(C2CC(c3cccs3)=NN2C(=O)CCl)ccc1OC(F)F (configuration not stated)	TRAIL sens C8 95 (no result: PPC-1+TRAIL kill)
CC(C)(C)c1ccc(C(=O)N/N=C/c2ccccn2)cc1	none (no result: PPC-1+TRAIL kill)
O=C(Cn1ncc(Cl)c(Cl)c1=O)NCC1CCCCC1	TRAIL sens C8 95 (no result: SENP8 block-2, SENP7 block, SENP6 inh)
Cc1ccc(S(=O)(=O)N(C)C)cc1-n1c(SCC(=O)Nc2ccc(F)cc2)nc2ccccc2c1=O	none
CCOc1ccc(/C=C2\SC(=S)N(C(C(=O)O)c3ccccc3)C2=O)cc1OC (configuration not stated)	none
Nc1ccc(Oc2ccc3nc(-c4ccccc4)c(-c4ccc([N+](=O)[O-])cc4)nc3c2)cc1	SENP8 block-1 43
O=C(N/N=C/c1c(F)cccc1Cl)C(=O)N1CCCCCC1	none (no result: PPC-1+TRAIL kill)
CCCn1c(O)c(/C=C2\C=NN=C2c2ccccc2)sc1=S	TRAIL sens C8 76
Nc1ccccc1C(=O)N=Nc1[nH]c(N)c2ccccc12	TRAIL sens C8 51
CC1=NN(c2ccccc2)C(=O)C1N=Nc1ccc(S(N)(=O)=O)cc1 (configuration not stated)	SENP8 block-1 52
O=C(NC(=S)Nc1ccc(Cl)cn1)c1cccs1	TRAIL sens C8 72
CCCC(=O)Nc1ccc(C(=O)Nc2ccc([N+](=O)[O-])cc2OC)cc1	none
N#CC(C#N)=Cc1ccc(NC(=O)c2ccc(Br)cc2)cc1	none
COc1cccc2c1C(=O)c1c(O)c3c(c(O)c1C2=O)C[C@@](O)(C(C)=O)C[C@@H]3O[C@H]1C[C@H](N)[C@H](O)[C@H](C)O1	PPC-1+TRAIL kill 56, TRAIL sens C8 58 (no result: SENP8 block-2, SENP7 block, SENP6 inh)
COc1cccc2c1C(=O)c1c(O)c3c(c(O)c1C2=O)C[C@@](O)(C(=O)CO)C[C@@H]3O[C@H]1C[C@H](N)[C@@H](O)[C@H](C)O1	SENP8 block-1 52, TRAIL sens C8 57 (no result: PPC-1+TRAIL kill)
O=C(NCC1CCCO1)C1CC(=O)N(c2ccccc2)C1 (configuration not stated)	none (no result: PPC-1+TRAIL kill)
COCCNC(=O)C1(C)CCCN(C(=O)c2cccc(Cl)c2)C1 (configuration not stated)	none (no result: PPC-1+TRAIL kill, SENP8 block-2, SENP7 block, SENP6 inh)
CC(=O)Oc1ccc(/C(C)=N\N2CCN(Cc3ccc(Cl)cc3)CC2)cc1	none (no result: PPC-1+TRAIL kill)
O=c1[nH]c(CCl)nc2cc(-c3ccc(F)cc3)sc12	SENP8 block-2 79, TRAIL sens C8 81, SENP6 inh 89 (no result: PPC-1+TRAIL kill)
NC(=O)CC(NC(=O)c1ccccc1)c1ccc(NC2CCCCCCC2)c([N+](=O)[O-])c1 (configuration not stated)	none (no result: PPC-1+TRAIL kill)
CCCN(CC(=O)Nc1ccccc1C)C(=O)CCl	TRAIL sens C8 91
O=C(O)c1cc(N/N=C/C=C/c2ccccc2[N+](=O)[O-])ccc1Cl	SENP8 block-2 52.4
CC1CN(C2=Nc3cccc4cccc2c34)CC(C)O1 (configuration not stated)	none
O=C(Nc1ccc(NC(=O)c2cccs2)cn1)c1ccccc1	SENP7 block 67, SENP6 inh 64
Oc1ccc(CCNc2c3ccccc3nc3ccccc23)cc1O	TRAIL sens C8 71.1 (no result: PPC-1+TRAIL kill)
COc1cccc(NC(=O)c2nc(S(C)(=O)=O)ncc2Cl)c1	TRAIL sens C8 66 (no result: PPC-1+TRAIL kill)
CCOC(=O)c1sc(NC(=O)c2cncc(Br)c2)nc1C	none (no result: SENP8 block-1, SENP8 block-2, SENP7 block, TRAIL sens C8, SENP6 inh)
O=C(C#Cc1cccc([N+](=O)[O-])c1)c1ccccc1	TRAIL sens C8 83
CN(C)c1nc2c(N)ncnc2n1C1OC(CO)C(O)C1O (configuration not stated)	none (no result: PPC-1+TRAIL kill, SENP8 block-2, SENP7 block, SENP6 inh)
